Data from PubChem BioAssay AID720550 (National Center for Advancing Translational Sciences (NCATS), 2013).
Results filed as inconclusive are left out. Activity calls are given as the source filed them. Calls come from the whole dose curve; as a rule, active = well fitted curve in the direction sought with a large enough effect; inconclusive = small, poorly fitted or top-dose-only effect, or another doubt; inactive = no such curve, though single readings can be large or run the other way.

Assay: qHTS for Inhibitors of Bloom's syndrome helicase (BLM): Thiazole Orange DNA Binding Counterscreen for SAR.
Source text: Human RecQ DNA helicases participate in maintenance of genome stability and DNA repair. While other types of helicases have been explored as targets for drug development, members of the RecQ family have remained less well characterized. Mutations of the Bloom helicase gene have been associated with the rare human genetic disease called Bloom syndrome. […] Moreover, identified inhibitors can be used in cells and animal models to examine the consequences of inhibition on the survival of cancer cells where it has been shown that BLM plays an important role.
A fluorescence-based, biochemical assay in 1536 well format was developed to evaluate inhibition of BLM DNA unwinding activity. This assay was used to screen the MLPCN library. The resulting compounds were subjected to orthogonal and secondary biochemical assays to triage the initial hits, to classify compounds based on mode of action and to derive structure activity relationships (SARs) of candidate effectors. The Thiazole Orange (ThO) DNA binding (TO-binding) is used to eliminate inhibitors that operate via nonspecific DNA binding. […]
Compounds were added to a 4 uL mixture of 50 nM DNA and 100 nM ThO via pintool transfer. The fluorescence signal (excitation 480 nm, emission 530 nm) was measured after 15 min incubation at room temperature using the ViewLux CCD imager.

Row | SMILES | outcome
1 | N#Cc1ccc(NC(=O)Nc2nnc(-c3ccncc3)s2)cc1Cl | inactive
2 | N#Cc1ccc(NC(=O)Nc2nnc(-c3ccncc3)s2)cc1C(F)(F)F | inactive
